Measurements as given in PubChem BioAssay AID1159580 (chemical genetic matrix, 2015).
Out of some 5,500 compounds screened, about 2,000 (36%) were called active. Roughly 18% stayed inconclusive and do not appear here. No stated cut-off is given here; in the data, active means normalized growth mostly below about 0.91 (no sharp cut-off); inconclusive means no clear call, values can overlap the other calls; inactive means mostly above about 0.92. Some of the results follow.

Assay: chemical genetic growth profiling, strain panel (AID 1159580);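 further: tested at 20 µM; growth read once vehicle control cultures reached saturation at 30 °C; 1 = growth at the plate median or of vehicle wells; lower values mean less growth of the strain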
Conditions: growth OD

Measured: normalized growth

C[C@@H]1C(=O)OC2[C@H](O)C34[C@@H]5OC(=O)[C@@]3(O[C@@H]3OC(=O)[C@H](O)[C@@]34[C@H](C(C)(C)C)[C@H]5O)[C@]21O (some centres undefined)
inactive: S. cerevisiae deletion strains, locus YJR066W, strain TOR1, hits give low values 0.958 | S. cerevisiae deletion strains, locus YKL009W, strain mrt4, hits give low values 1.02 | S. cerevisiae deletion strains, locus YKL068W, hits give low values 1 | S. cerevisiae deletion strains, locus YKL085W, strain MDH1 (second series), hits give low values 1.01 | S. cerevisiae deletion strains, locus YKL085W, strain MDH1, hits give low values 1.01 | S. cerevisiae deletion strains, locus YKL160W, strain elf1, hits give low values 0.981 | S. cerevisiae deletion strains, locus YKL190W, strain CNB1, hits give low values 0.993 | S. cerevisiae deletion strains, locus YKR001C, strain vps1, hits give low values 1.02 | S. cerevisiae deletion strains, locus YKR026C, strain gcn3, hits give low values 0.977 | S. cerevisiae deletion strains, locus YKR091W, strain srl3, hits give low values 0.955 | S. cerevisiae deletion strains, locus YLL001W, strain dnm1, hits give low values 0.987 | S. cerevisiae deletion strains, locus YLL026W, hits give low values 0.984 | S. cerevisiae deletion strains, locus YLL041C, strain sdh2, hits give low values 0.971 | S. cerevisiae deletion strains, locus YLR027C, strain aat2, hits give low values 0.973 | S. cerevisiae deletion strains, locus YLR039C, strain RIC1, hits give low values 1 | S. cerevisiae deletion strains, locus YLR058C, strain SHM2, hits give low values 1 | S. cerevisiae deletion strains, locus YLR102C, strain apc9, hits give low values 1.01 | S. cerevisiae deletion strains, locus YLR113W, strain HOG1, hits give low values 0.997 | S. cerevisiae deletion strains, locus YLR221C, strain rsa3, hits give low values 0.978 | S. cerevisiae deletion strains, locus YLR258W, strain gsy2, hits give low values 0.978 | S. cerevisiae deletion strains, locus YLR262C, strain YPT6 (second series), hits give low values 0.964 | S. cerevisiae deletion strains, locus YLR262C, strain YPT6, hits give low values 1.01 | S. cerevisiae deletion strains, locus YLR268W, strain sec22, hits give low values 1.02 | S. cerevisiae deletion strains, locus YLR320W, strain mms22, hits give low values 0.98 | S. cerevisiae deletion strains, locus YLR330W, strain CHS5, hits give low values 1.01 | S. cerevisiae deletion strains, locus YLR342W, strain FKS1 (second series), hits give low values 1.01 | S. cerevisiae deletion strains, locus YLR342W, strain FKS1, hits give low values 0.982 | S. cerevisiae deletion strains, locus YLR357W, strain rsc2, hits give low values 0.932 | S. cerevisiae deletion strains, locus YLR370C, strain arc18, hits give low values 0.97 | S. cerevisiae deletion strains, locus YLR371W, strain rom2, hits give low values 1.02 | S. cerevisiae deletion strains, locus YLR384C, strain iki3, hits give low values 0.981 | S. cerevisiae deletion strains, locus YLR418C, strain cdc73, hits give low values 1.02 | S. cerevisiae deletion strains, locus YML016C, strain PPZ1, hits give low values 1.01 | S. cerevisiae deletion strains, locus YML032C, strain rad52, hits give low values 1 | S. cerevisiae deletion strains, locus YML120C, strain ndi1, hits give low values 0.975 | S. cerevisiae deletion strains, locus YML124C, strain tub3, hits give low values 1.02 | S. cerevisiae deletion strains, locus YMR058W, strain fet3, hits give low values 0.966 | S. cerevisiae deletion strains, locus YMR078C, strain ctf18, hits give low values 1.02 | S. cerevisiae deletion strains, locus YMR125W, strain sto1, hits give low values 0.941 | S. cerevisiae deletion strains, locus YMR129W, hits give low values 0.959 | S. cerevisiae deletion strains, locus YMR205C, strain PFK2, hits give low values 0.984 | S. cerevisiae deletion strains, locus YMR223W, strain ubp8, hits give low values 1.03 | S. cerevisiae deletion strains, locus YMR231W, strain pep5, hits give low values 0.984 | S. cerevisiae deletion strains, locus YMR263W, strain SAP30, hits give low values 1 | S. cerevisiae deletion strains, locus YMR307W, strain GAS1, hits give low values 0.979 | S. cerevisiae deletion strains, locus YNL067W, strain RPL9B, hits give low values 0.995 | S. cerevisiae deletion strains, locus YNL071W, strain lat1, hits give low values 0.974 | S. cerevisiae deletion strains, locus YNL183C, strain NPR1, hits give low values 0.973 | S. cerevisiae deletion strains, locus YNL209W, strain ssb2, hits give low values 0.971 | S. cerevisiae deletion strains, locus YNL233W, strain BNI4, hits give low values 1 | S. cerevisiae deletion strains, locus YNL248C, strain rpa49, hits give low values 0.961 | S. cerevisiae deletion strains, locus YNL250W, strain rad50, hits give low values 1.02 | S. cerevisiae deletion strains, locus YNL271C, strain bni1, hits give low values 1.01 | S. cerevisiae deletion strains, locus YNL298W, strain CLA4, hits give low values 1.02 | S. cerevisiae deletion strains, locus YNL307C, strain MCK1, hits give low values 1.03 | S. cerevisiae deletion strains, locus YNL322C, strain KRE1 (second series), hits give low values 0.963 | S. cerevisiae deletion strains, locus YNL322C, strain KRE1, hits give low values 1 | S. cerevisiae deletion strains, locus YNR049C, strain mso1, hits give low values 0.95 | S. cerevisiae deletion strains, locus YNR052C, strain pop2, hits give low values 1.01 | S. cerevisiae deletion strains, locus YOL012C, strain htz1 1.18 | S. cerevisiae deletion strains, locus YOL147C, strain pex11, hits give low values 1.02 | S. cerevisiae deletion strains, locus YOR001W, strain rrp6, hits give low values 0.972 | S. cerevisiae deletion strains, locus YOR061W, strain CKA2, hits give low values 1 | S. cerevisiae deletion strains, locus YOR069W, strain VPS5, hits give low values 0.997 | S. cerevisiae deletion strains, locus YOR070C, strain gyp1, hits give low values 0.988 | S. cerevisiae deletion strains, locus YOR080W, strain dia2, hits give low values 0.951 | S. cerevisiae deletion strains, locus YOR083W, strain WHI5, hits give low values 0.988 | S. cerevisiae deletion strains, locus YOR106W, strain vam3, hits give low values 0.978 | S. cerevisiae deletion strains, locus YOR136W, strain idh2, hits give low values 1.01 | S. cerevisiae deletion strains, locus YOR144C, strain elg1, hits give low values 1.01 | S. cerevisiae deletion strains, locus YOR184W, strain ser1, hits give low values 1.03 | S. cerevisiae deletion strains, locus YOR231W, strain MKK1, hits give low values 1.02 | S. cerevisiae deletion strains, locus YOR265W, strain rbl2, hits give low values 0.977 | S. cerevisiae deletion strains, locus YOR270C, strain vph1, hits give low values 0.935 | S. cerevisiae deletion strains, locus YOR290C, strain snf2, hits give low values 0.953 | S. cerevisiae deletion strains, locus YOR316C, strain cot1, hits give low values 1.02 | S. cerevisiae deletion strains, locus YPL051W, strain arl3, hits give low values 0.985 | S. cerevisiae deletion strains, locus YPL055C, strain LGE1, hits give low values 0.998 | S. cerevisiae deletion strains, locus YPL078C, strain atp4, hits give low values 0.984 | S. cerevisiae deletion strains, locus YPL106C, strain sse1, hits give low values 0.944 | S. cerevisiae deletion strains, locus YPL240C, strain hsp82, hits give low values 0.979 | S. cerevisiae deletion strains, locus YPL241C, strain CIN2, hits give low values 0.99 | S. cerevisiae deletion strains, locus YPL256C, strain CLN2, hits give low values 1.06 | S. cerevisiae deletion strains, locus YPR119W, strain clb2, hits give low values 1.01 | S. cerevisiae deletion strains, locus YPR141C, strain kar3, hits give low values 1.01 | S. cerevisiae deletion strains, locus YPR163C, strain tif3, hits give low values 1.02 | S. cerevisiae deletion strains, locus YPR167C, strain met16, hits give low values 1.02 | S. cerevisiae deletion strains, strain wtn01, hits give low values 1.04 | S. cerevisiae strains, strain wild type, hits give low values 0.983
